What all share (test): PBM; 200 nM protein, PBS
What all share (conditions): dsDNA, one strand shown

Assay [1] concerns the target CRX (Homo sapiens, UniProt O43186 26-111).
For assay [2], the target named is PRRX1 (Homo sapiens, UniProt P54821 80-166, F113S).
In assay [3] the target is CRX (Homo sapiens, UniProt O43186 26-111, E42D).
Assay [4] deals with CRX (Homo sapiens, UniProt O43186 26-111, R41L).
The target of assay [5] is PRRX1 (Homo sapiens, UniProt P54821 80-166).
Assay [6] concerns the target ALX4 (Homo sapiens, UniProt Q9H161 200-286).
The target in assay [7] is ALX4 (Homo sapiens, UniProt Q9H161 200-286, Q225E).
ALX4 (Homo sapiens, UniProt Q9H161 200-286, Q225E), sequence (Q9H161 200-286 Q225E): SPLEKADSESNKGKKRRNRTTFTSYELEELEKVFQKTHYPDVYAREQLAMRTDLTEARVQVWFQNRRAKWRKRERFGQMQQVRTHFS
Assay [8] has as its target HOXA2 (Homo sapiens, UniProt O43364 129-215, R185T).
For assay [9], the target named is ALX1 (Homo sapiens, UniProt Q15699 118-204, L144V).
ALX1 (Homo sapiens, UniProt Q15699 118-204, L144V), sequence (Q15699 118-204 L144V): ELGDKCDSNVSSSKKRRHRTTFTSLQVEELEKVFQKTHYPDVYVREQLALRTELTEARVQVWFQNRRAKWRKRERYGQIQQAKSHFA
Assay [10] concerns the target HOXA2 (Homo sapiens, UniProt O43364 129-215, R185K).
Assay [11] addresses ALX1 (Homo sapiens, UniProt Q15699 118-204, L144R).
In assay [12] the target is HOXA2 (Homo sapiens, UniProt O43364 129-215, Y150S).
HOXA2 (Homo sapiens, UniProt O43364 129-215, Y150S), sequence (O43364 129-215 Y150S): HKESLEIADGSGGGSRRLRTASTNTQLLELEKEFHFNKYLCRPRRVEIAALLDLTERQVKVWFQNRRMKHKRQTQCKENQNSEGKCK
Assay [13] has as its target ALX1 (Homo sapiens, UniProt Q15699 118-204).
In assay [14] the target is HOXA2 (Homo sapiens, UniProt O43364 129-215).
HOXA2 (Homo sapiens, UniProt O43364 129-215), sequence (O43364 129-215): as the sequence (O43364 129-215 Y150S) above, with S22Y counted along it
Assay [15] deals with HOXB6 (Homo sapiens, UniProt P17509 132-218, K202E).
HOXB6 (Homo sapiens, UniProt P17509 132-218, K202E), sequence (P17509 132-218 K202E): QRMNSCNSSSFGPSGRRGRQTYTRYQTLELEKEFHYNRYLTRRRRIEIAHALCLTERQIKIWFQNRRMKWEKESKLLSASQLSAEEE
In assay [16] the target is HOXB6 (Homo sapiens, UniProt P17509 132-218).
HOXB6 (Homo sapiens, UniProt P17509 132-218), sequence (P17509 132-218): as the sequence (P17509 132-218 K202E) above, with E71K counted along it
The target in assay [17] is HOXC10 (Homo sapiens, UniProt Q9NYD6 254-340).
HOXC10 (Homo sapiens, UniProt Q9NYD6 254-340), sequence (Q9NYD6 254-340): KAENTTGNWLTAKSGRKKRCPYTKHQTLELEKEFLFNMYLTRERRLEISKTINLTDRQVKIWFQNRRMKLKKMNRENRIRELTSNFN
Another assay addresses ALX3 (Homo sapiens, UniProt O95076 139-225, N203Q).
The target in assay [18] is HOXC10 (Homo sapiens, UniProt Q9NYD6 254-340, K271E).
HOXC10 (Homo sapiens, UniProt Q9NYD6 254-340, K271E), sequence (Q9NYD6 254-340 K271E): as the sequence (Q9NYD6 254-340) above, with K18E counted along it
Assay [19] concerns the target T1, PAX4 (Homo sapiens, UniProt O43316 9-242, R200K).
T1 sequence: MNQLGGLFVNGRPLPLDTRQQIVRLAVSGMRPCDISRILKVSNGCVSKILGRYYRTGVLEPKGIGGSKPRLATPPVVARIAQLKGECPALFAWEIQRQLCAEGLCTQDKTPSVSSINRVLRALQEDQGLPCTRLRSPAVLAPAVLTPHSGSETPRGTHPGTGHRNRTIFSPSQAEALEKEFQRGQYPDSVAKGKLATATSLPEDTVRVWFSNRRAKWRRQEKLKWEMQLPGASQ

Assay [20] has as its target T2, PAX4 (Homo sapiens, UniProt O43316 9-242).
T2 sequence: T1 sequence with K192R

Assay [21] concerns the target T3, PAX4 (Homo sapiens, UniProt O43316 9-242, R200Q).
T3 sequence: T1 sequence with K192Q

The target in assay [22] is T4, PAX4 (Homo sapiens, UniProt O43316 9-242, F177V).
T4 sequence: T1 sequence with F169V, K192R

Assay [23] has as its target T5, PAX4 (Homo sapiens, UniProt O43316 9-242, F177Y).
T5 sequence: T1 sequence with F169Y, K192R

Assay [24] deals with T6, PAX4 (Homo sapiens, UniProt O43316 9-242, R227W).
T6 sequence: T1 sequence with K192R, R219W

The next assay deals with T7, NKX2-6 (Homo sapiens, UniProt A6NCS4 118-204, R150C).
T7 sequence: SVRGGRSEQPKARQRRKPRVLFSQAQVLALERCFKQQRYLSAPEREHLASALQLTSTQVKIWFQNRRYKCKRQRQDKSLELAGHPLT

For assay [25], the target named is VAX1 (Homo sapiens, UniProt Q5SQQ9 86-172).
VAX1 (Homo sapiens, UniProt Q5SQQ9 86-172), sequence (Q5SQQ9 86-172): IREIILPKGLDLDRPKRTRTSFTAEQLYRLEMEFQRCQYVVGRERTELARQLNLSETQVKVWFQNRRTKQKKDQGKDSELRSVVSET
For assay [26], the target named is VAX1 (Homo sapiens, UniProt Q5SQQ9 86-172, T142I).
VAX1 (Homo sapiens, UniProt Q5SQQ9 86-172, T142I), sequence (Q5SQQ9 86-172 T142I): as the sequence (Q5SQQ9 86-172) above, with T57I counted along it
Assay [27] deals with VAX1 (Homo sapiens, UniProt Q5SQQ9 86-172, K157R).
VAX1 (Homo sapiens, UniProt Q5SQQ9 86-172, K157R), sequence (Q5SQQ9 86-172 K157R): as the sequence (Q5SQQ9 86-172) above, with K72R counted along it
Assay [28] concerns the target MSX2 (Homo sapiens, UniProt P35548 130-214, R199I).
For assay [29], the target named is MSX2 (Homo sapiens, UniProt P35548 130-214).
MSX2 (Homo sapiens, UniProt P35548 130-214), sequence (P35548 130-214): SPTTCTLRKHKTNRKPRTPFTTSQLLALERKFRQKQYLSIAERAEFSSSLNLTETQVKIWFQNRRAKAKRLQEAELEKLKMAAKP
The target in assay [30] is MSX2 (Homo sapiens, UniProt P35548 130-214, F161Y).
MSX2 (Homo sapiens, UniProt P35548 130-214, F161Y), sequence (P35548 130-214 F161Y): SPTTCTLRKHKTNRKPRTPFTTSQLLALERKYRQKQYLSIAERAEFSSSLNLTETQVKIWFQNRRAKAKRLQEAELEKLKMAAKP

Where a chain is given by its changes, count along the chain named.

CRX (Homo sapiens, UniProt O43186 26-111, E42D), sequence (O43186 26-111 E42D): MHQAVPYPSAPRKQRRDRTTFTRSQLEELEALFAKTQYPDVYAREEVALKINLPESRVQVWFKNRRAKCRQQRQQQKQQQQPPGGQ
CRX (Homo sapiens, UniProt O43186 26-111, R41L), sequence (O43186 26-111 R41L): as the sequence (O43186 26-111 E42D) above, with R16L, D17E counted along it
CRX (Homo sapiens, UniProt O43186 26-111), sequence (O43186 26-111): as the sequence (O43186 26-111 E42D) above, with D17E counted along it
ALX1 (Homo sapiens, UniProt Q15699 118-204, L144R), sequence (Q15699 118-204 L144R): as the sequence (Q15699 118-204 L144V) above, with V27R counted along it
ALX1 (Homo sapiens, UniProt Q15699 118-204), sequence (Q15699 118-204): as the sequence (Q15699 118-204 L144V) above, with V27L counted along it
PRRX1 (Homo sapiens, UniProt P54821 80-166), sequence (P54821 80-166): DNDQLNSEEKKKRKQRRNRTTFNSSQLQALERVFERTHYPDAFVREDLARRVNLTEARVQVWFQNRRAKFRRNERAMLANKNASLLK
HOXA2 (Homo sapiens, UniProt O43364 129-215, R185K), sequence (O43364 129-215 R185K): as the sequence (O43364 129-215 Y150S) above, with S22Y, R57K counted along it
MSX2 (Homo sapiens, UniProt P35548 130-214, R199I), sequence (P35548 130-214 R199I): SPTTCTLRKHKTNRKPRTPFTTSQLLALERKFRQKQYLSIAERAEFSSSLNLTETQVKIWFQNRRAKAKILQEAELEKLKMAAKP
PRRX1 (Homo sapiens, UniProt P54821 80-166, F113S), sequence (P54821 80-166 F113S): as the sequence (P54821 80-166) above, with F34S counted along it
ALX4 (Homo sapiens, UniProt Q9H161 200-286), sequence (Q9H161 200-286): as the sequence (Q9H161 200-286 Q225E) above, with E26Q counted along it
ALX3, sequence (O95076 139-225 N203Q): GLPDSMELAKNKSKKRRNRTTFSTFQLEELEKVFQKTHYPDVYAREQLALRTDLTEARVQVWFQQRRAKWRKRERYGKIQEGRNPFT
HOXA2 (Homo sapiens, UniProt O43364 129-215, R185T), sequence (O43364 129-215 R185T): as the sequence (O43364 129-215 Y150S) above, with S22Y, R57T counted along it

For ACTGCGTG, the binding signal is 8.27 upbm affinity estimate (log intensity, higher = more binding, comparable within an allelic series) with CRX [1]; 9.32 upbm affinity estimate (log intensity, higher = more binding, comparable within an allelic series) with PRRX1 [2]; 8.35 upbm affinity estimate (log intensity, higher = more binding, comparable within an allelic series) in the assay with CRX [3]; 8.29 upbm affinity estimate (log intensity, higher = more binding, comparable within an allelic series) in the assay with CRX [4]; 9.57 upbm affinity estimate (log intensity, higher = more binding, comparable within an allelic series) with PRRX1 [5].
Consider CTAACTCC, for which the binding signal with CRX [1] is 9.81 upbm affinity estimate (log intensity, higher = more binding, comparable within an allelic series); in the assay with CRX [3], 9.62 upbm affinity estimate (log intensity, higher = more binding, comparable within an allelic series).
As for ACCGGGCG, the binding signal with CRX [1] is 7.62 upbm affinity estimate (log intensity, higher = more binding, comparable within an allelic series); with ALX4 [6], 7.78 upbm affinity estimate (log intensity, higher = more binding, comparable within an allelic series); with ALX4 [7], 7.99 upbm affinity estimate (log intensity, higher = more binding, comparable within an allelic series); in the assay with HOXA2 [8], 6.76 upbm affinity estimate (log intensity, higher = more binding, comparable within an allelic series); with CRX [3], 7.73 upbm affinity estimate (log intensity, higher = more binding, comparable within an allelic series); with ALX1 [9] it was 6.09 upbm affinity estimate (log intensity, higher = more binding, comparable within an allelic series). Besides, the binding signal with HOXA2 [10] is 10.3 upbm affinity estimate (log intensity, higher = more binding, comparable within an allelic series); in the assay with ALX1 [11], 6.25 upbm affinity estimate (log intensity, higher = more binding, comparable within an allelic series); with HOXA2 [12], 10.3 upbm affinity estimate (log intensity, higher = more binding, comparable within an allelic series); with CRX [4], 7.79 upbm affinity estimate (log intensity, higher = more binding, comparable within an allelic series); with ALX1 [13], 6.19 upbm affinity estimate (log intensity, higher = more binding, comparable within an allelic series); with HOXA2 [14], 7.26 upbm affinity estimate (log intensity, higher = more binding, comparable within an allelic series).
As to GGGACCCC, the binding signal with CRX [1] is 8.14 upbm affinity estimate (log intensity, higher = more binding, comparable within an allelic series); with HOXB6 [15] it was 8.9 upbm affinity estimate (log intensity, higher = more binding, comparable within an allelic series); with CRX [3], 8.1 upbm affinity estimate (log intensity, higher = more binding, comparable within an allelic series); with CRX [4] it was 8.05 upbm affinity estimate (log intensity, higher = more binding, comparable within an allelic series); with HOXB6 [16], 9.08 upbm affinity estimate (log intensity, higher = more binding, comparable within an allelic series).
CTTACGAC: the binding signal with CRX [1] is 10.1 upbm affinity estimate (log intensity, higher = more binding, comparable within an allelic series); with CRX [3], 10 upbm affinity estimate (log intensity, higher = more binding, comparable within an allelic series).
With CCTTATTA, the binding signal in the assay with CRX [1] is 11 upbm affinity estimate (log intensity, higher = more binding, comparable within an allelic series); with HOXC10 [17], 11.3 upbm affinity estimate (log intensity, higher = more binding, comparable within an allelic series); in the assay with CRX [3] it was 10.9 upbm affinity estimate (log intensity, higher = more binding, comparable within an allelic series); with ALX3, 8.6 upbm affinity estimate (log intensity, higher = more binding, comparable within an allelic series); with HOXC10 [18], 11.2 upbm affinity estimate (log intensity, higher = more binding, comparable within an allelic series); in the assay with CRX [4], 10.4 upbm affinity estimate (log intensity, higher = more binding, comparable within an allelic series).
Consider CCACGCCA, for which the binding signal with CRX [1] was 8.11 upbm affinity estimate (log intensity, higher = more binding, comparable within an allelic series); with PAX4 [19] it was 9.43 upbm affinity estimate (log intensity, higher = more binding, comparable within an allelic series); in the assay with PAX4 [20], 9.33 upbm affinity estimate (log intensity, higher = more binding, comparable within an allelic series); in the assay with CRX [3] it was 8.32 upbm affinity estimate (log intensity, higher = more binding, comparable within an allelic series); in the assay with PAX4 [21] it was 9.45 upbm affinity estimate (log intensity, higher = more binding, comparable within an allelic series); with PAX4 [22] it was 9.5 upbm affinity estimate (log intensity, higher = more binding, comparable within an allelic series). In addition, the binding signal is 9.5 upbm affinity estimate (log intensity, higher = more binding, comparable within an allelic series) in the assay with PAX4 [23]; 9.53 upbm affinity estimate (log intensity, higher = more binding, comparable within an allelic series) in the assay with PAX4 [24]; 8.24 upbm affinity estimate (log intensity, higher = more binding, comparable within an allelic series) in the assay with CRX [4].
CATCATAA: the binding signal in the assay with CRX [1] was 10.1 upbm affinity estimate (log intensity, higher = more binding, comparable within an allelic series); with HOXC10 [17] it was 11.7 upbm affinity estimate (log intensity, higher = more binding, comparable within an allelic series); with CRX [3], 10 upbm affinity estimate (log intensity, higher = more binding, comparable within an allelic series); with HOXC10 [18], 11.3 upbm affinity estimate (log intensity, higher = more binding, comparable within an allelic series); with CRX [4], 9.57 upbm affinity estimate (log intensity, higher = more binding, comparable within an allelic series).
For the sequence CGGCACGA, the binding signal was 8.45 upbm affinity estimate (log intensity, higher = more binding, comparable within an allelic series) with CRX [1]; 9.55 upbm affinity estimate (log intensity, higher = more binding, comparable within an allelic series) with NKX2-6; 8.43 upbm affinity estimate (log intensity, higher = more binding, comparable within an allelic series) with CRX [3]; 6.96 upbm affinity estimate (log intensity, higher = more binding, comparable within an allelic series) with VAX1 [25]; 7.11 upbm affinity estimate (log intensity, higher = more binding, comparable within an allelic series) with VAX1 [26]; 8.41 upbm affinity estimate (log intensity, higher = more binding, comparable within an allelic series) with CRX [4]. For the same sequence, the binding signal with VAX1 [27] was 7.16 upbm affinity estimate (log intensity, higher = more binding, comparable within an allelic series).
ATCAGTTA: the binding signal in the assay with CRX [1] is 9.84 upbm affinity estimate (log intensity, higher = more binding, comparable within an allelic series); with CRX [3], 9.71 upbm affinity estimate (log intensity, higher = more binding, comparable within an allelic series).
Regarding CGCTCGCC, the binding signal is 7.99 upbm affinity estimate (log intensity, higher = more binding, comparable within an allelic series) with CRX [1]; 8.05 upbm affinity estimate (log intensity, higher = more binding, comparable within an allelic series) with CRX [3]; 9.42 upbm affinity estimate (log intensity, higher = more binding, comparable within an allelic series) with MSX2 [28]; 6.31 upbm affinity estimate (log intensity, higher = more binding, comparable within an allelic series) with ALX1 [9]; 6.41 upbm affinity estimate (log intensity, higher = more binding, comparable within an allelic series) with ALX1 [11]; 9.46 upbm affinity estimate (log intensity, higher = more binding, comparable within an allelic series) in the assay with MSX2 [29]. Besides, the binding signal with VAX1 [25] is 6.87 upbm affinity estimate (log intensity, higher = more binding, comparable within an allelic series); with MSX2 [30] it was 9.5 upbm affinity estimate (log intensity, higher = more binding, comparable within an allelic series); with VAX1 [26], 7.1 upbm affinity estimate (log intensity, higher = more binding, comparable within an allelic series); with CRX [4] it was 8.16 upbm affinity estimate (log intensity, higher = more binding, comparable within an allelic series); with ALX1 [13], 6.39 upbm affinity estimate (log intensity, higher = more binding, comparable within an allelic series); in the assay with VAX1 [27], 7.05 upbm affinity estimate (log intensity, higher = more binding, comparable within an allelic series).
